Screening data: PubChem BioAssay, National Center for Advancing Translational Sciences (NCATS)
Shown are actives, neighbours in structure and some others; about 2.7% of the full set was active somewhere.
IP6K1 inhibitor – inhibitors of human IP6K1; AID 1645851; activity change, % (series mostly up to about 58 µM); IP6K1 kinase, ADP-Glo luminescence, 2 h; stronger effect = lower value; 0.81% of 140,000 active; Q92551; in the data active = activity change below about -25%; note: % is set by controls: 0 for no effect and ±100 for the full control effect
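ADP-Glo luminescence measures ADP made by human IP6K1 during a 2 h RT reaction with ATP/IP6 (mix at 1.3 mM/130 uM); top library doses 57.5 and 19.1 uM final.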
KDM5B inh – blocks human KDM5B histone demethylase activity. Potency, µM (series often up to 57.7 µM), usual class: inhibitors. 2.6% of 220,000 active. KDM5B demethylase, FDH-coupled NADH fluorescence (FDH is formaldehyde dehydrogenase). AID 1347165; note: potency is the fitted concentration of half-maximal effect; 0% is about no effect; nearly all actives have a fitted effect of over 70% in size
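Inhibition is measured as reduced NADH fluorescence generation from FDH coupling to formaldehyde release. Truncated KDM5BΔAP at 200 nM final acts on H3K4me3 peptide (12.5 µM in substrate mix) in pH 7.5 HEPES buffer with Tween-20, 30 min, room temperature.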
IP6K1 inh cnf – human IP6K1 inhibition, confirmatory; Potency, µM (highest dose often 49 µM), for inactives: top-dose activity change, negative = inhibition, usual class: inhibitors; recombinant IP6K1 kinase, ADP-Glo luminescence, 2 h; 13% of 1,200 active; shares compounds with IP6K1 inhibitor; note: potency is the fitted concentration of half-maximal effect; % is set by controls: 0 for no effect and ±100 for the full control effect; nearly all actives have a fitted effect of over 65% in size
* marks the source's active call; other numbers are inactive results; i = inactive; ? = inconclusive; / = no result given; [ ] = remark or other dose. Unless noted, calls come from the whole dose curve; as a rule, active = well fitted inhibition curve with a large enough effect; inconclusive = small, poorly fitted or top-dose-only effect; inactive = no such curve, though single readings can be large or run the other way.

SMILES | IP6K1 inhibitor | KDM5B inh | IP6K1 inh cnf
CCOCC1(C)COc2ccc(C(=O)N(C)Cc3ccccc3)cc2N1 (stereo unspecified) | 11 | i | /
COc1ccc(NC(=O)c2c(NCc3ccc(N(C)C)cc3)sc3c2CCC3)cc1 | -27* | ? | -11%
CCCCn1nc(C(=O)Nc2ccc(OC)c(OCCOC)c2)c2ccccc2c1=O | / | i | /
CC1(C(=O)Nc2ccncc2)CCCc2cnc(Nc3ccccc3)nc21 (stereo unspecified) | -6 | i | /
CCCCCNC(=O)C12CC3CC(CC(NC(C)=O)(C3)C1)C2 | / | i | /
COc1cccc(OC(=O)CSc2nnc(-c3ccc4c(c3)OCO4)o2)c1 | -32* | ? | ?
Cc1cn2nc(-c3nc(C4CCCN(C(=O)Cc5ccsc5)C4)no3)cc2c(=O)[nH]1 (stereo unspecified) | 5 | i | /
CCN(Cc1ccccc1)C(=O)CNC(=O)Cc1c[nH]c2ccccc12 | / | i | /
Cc1ccc(CNS(=O)(=O)c2c(C)nc3sc(C)cn3c2=O)cc1 | -27* | ? | 5%
O=Cc1cccc(-c2ccccc2F)c1 | -29* | i | ?
Clc1cccc(CN2CCc3ccccc3C2)c1 | / | i | /
CCOc1ccc(CNC(=O)C(C)n2ncn3cccc3c2=O)cc1 (stereo unspecified) | -27* | i | -11%
CS(=O)(=O)Nc1ccccc1C(=O)N1CCN(C(c2ccccc2)c2ccccc2)CC1 | / | i | /
O=C(C1CCCN1C(=O)c1ccc(F)cc1)N1CCCC(c2nc3ncccc3[nH]2)C1 (stereo unspecified) | 10 | / | /
CSc1ccccc1-c1nc(-c2ccncc2)no1 | / | i | /
O=C(c1ccsc1)N1CCc2c(nc3cc(-c4ccccc4Cl)[nH]n3c2=O)C1 | 31 | ? | /
NC1=CC(=O)CC1 | / | i | /
O=C1CCc2cc(C(=O)OCC(=O)C3CCCCC3)ccc2N1 | / | i | /
O=C(Cc1ccc(NC(=O)N2CCSc3ncccc32)cc1)NCCc1ccccc1 | -33* | ? | -17%
COc1ccc(-c2ccc(C(=O)Nc3ccc(F)cc3)c(Cl)c2)nn1 | -11 | / | /
c1ccc(C2=Nn3c(nnc3-c3ccncc3)SC2)cc1 | / | / | 18%
CC1=C(C(=O)OC2CCCCC2)C(c2ccc([N+](=O)[O-])cc2)C2=C(CC(C)(C)CC2=O)N1 (stereo unspecified) | -36* | / | -24%
CC(=O)N1CCN(C(=O)Cc2ccc(Nc3ncc(F)c(Nc4ccc(C(=O)Nc5ccccc5Cl)cc4)n3)cc2)CC1 | -30* | / | ?
O=C(CCC1CCN(S(=O)(=O)c2ccccc2)CC1)Nc1ccccc1 | 1 | / | /
O=C(NCCCCc1ccccc1)c1cc(=O)[nH]c2ccccc12 | / | i | /
SMILES | IP6K1 inhibitor | KDM5B inh | IP6K1 inh cnf
Cn1nc(-c2cccc(F)c2)c(N2CCCCC2)c1NC(=O)c1ccccc1F | 2 | / | /
Cn1ccc2c(C(=O)NCCC(N)=O)nc(-c3cccc(CO)c3)cc21 | -2 | i | /
CCc1ccc(NC(=O)N2CCc3[nH]c4ccc(F)cc4c3C2)cc1 | -4 | ? | /
N#Cc1ccc(CN2CCCC3(C2)NC(=O)c2ccccc2O3)cc1 (stereo unspecified) | 26 | i | /
CCOC(=O)C1=CN(c2ccccc2)C=C(C(=O)OCC)C1c1ccc(F)cc1 | / | i | /
COc1ccc2nc(N3CCN(C(=O)CS(=O)(=O)c4ccc(C)cc4)CC3)sc2c1 | -29* | i | -14%
O=C(c1ccc(N2CC3CC(C2)[C@H]2CCCC(=O)N2C3)nc1)N1CCCC1 (stereo partly specified) | 8 | ? | /
COCCCNC(=O)c1ccc2nc(-c3cccc(C)n3)oc2c1 | 14 | / | /
COCc1nc2nc(-c3ccccc3)c(-c3cccc([S+](C)(=O)[O-])c3)cc2n1C | 9 | ? | /
COc1ccc(CN2CCN(S(=O)(=O)c3ccccc3)CC2)c(OC)c1 | -49* | ? | -3%
COc1ccccc1OC1(C(=O)O)CCN(Cc2nccn2C)CC1 | -14 | ? | /
CCNc1nc2c(s1)C(c1cccc(F)c1)CC(=O)N2 (stereo unspecified) | -71* | 25µM* | 16µM*
Cc1ccc(-c2nnc3ccc(C(=O)NCc4ccccc4F)cn23)cc1 | 13 | / | /
O=C(c1ccc(-c2cccs2)cc1)N1CCC(N[S+](=O)([O-])c2ccccc2)CC1 | 8 | / | /
Cn1ncc2c(C(=O)NC3CC3)cc(-c3ccc(Cl)nc3)nc21 | -1 | / | /
Cc1ccc2c(c1)N(C(=O)N1CCC(C(=O)NCc3cccc(Br)c3)CC1)CCO2 | -102* | i | -12%
C=CCN(Cc1nc(-c2ccccc2)no1)Cc1nccn1C | -38* | i | -12%
CC(C)(C)c1cc(O)cc(C(C)(C)C)c1 | / | i | /
O=C(Cn1cc(S(=O)(=O)Cc2cccc(Cl)c2)c2ccccc21)Nc1ccc(F)c(Cl)c1 | -37* | i | 0%
CC1(c2ccccc2)CCCN(c2cncc(C(=O)N3CCOCC3)n2)C1 (stereo unspecified) | -14 | ? | /
Cc1nn(CC(=O)Nc2ccc(I)cc2)c(=O)c2ccccc12 | / | i | /
Cc1nnsc1C(=O)Oc1ccc(Cl)cc1 | -26* | ? | -4%
COc1ccc(NC(=O)C2CCC(CNS(=O)(=O)c3csc(C(N)=O)c3)CC2)cc1 (stereo unspecified) | -39* | i | ?
CCOc1ccc(C2c3c(oc4ccccc4c3=O)C(=O)N2c2nnc(C)s2)cc1OC (stereo unspecified) | -37* | i[11.5 µM] | -10%
CCCCCNC(=O)c1ccc2c(c1)ncn2-c1cccc(C)c1 | -31* | ? | ?
SMILES | IP6K1 inhibitor | KDM5B inh | IP6K1 inh cnf
COc1cc(S(=O)(=O)N2CCc3c(nc[nH]c3=O)C2)c(OC)cc1C | -30* | i | -4%
COc1ccc(-c2cccc(C(=O)O)c2)cc1 | / | i | /
COC(=O)CNC(=O)C1CCc2nnc(C3CCN([S+](=O)([O-])c4ccccc4)CC3)n21 (stereo unspecified) | -2 | i | /
CCCn1c(N)c(N(CCOC)C(=O)c2ccc(OC(F)(F)F)cc2)c(=O)[nH]c1=O | / | i | /
COc1ccc(-c2ccc3nnc(CNC(=O)c4cccc(OC(F)(F)F)c4)n3n2)cc1 | 15 | ? | /
COc1cccc(-c2cn3c(n2)N(C(=O)Cn2ccnc2)CCC3)c1 | 2 | i | /
NC(=O)CSc1oc(-c2ccco2)nc1S(=O)(=O)c1ccc(Br)cc1 | -33* | ? | ?
Cc1ccccc1C(=O)Nc1cccc(-c2nc3cccnc3s2)c1 | -29* | ? | ?
O=C(c1cccnc1)N1CCC(N2CC3CC(C2)[C@H]2CCCC(=O)N2C3)CC1 (stereo partly specified) | 1 | ? | /
Cc1ccc(C2=NC3(CCN(C(=O)c4cc(F)ccc4Cl)CC3)ON2)cc1 | 16 | i | /
NC(=O)Cc1c[nH]c2ncc(-c3cccc(CO)c3)cc12 | -27* | 32µM* | ?
